Results: PubChem BioAssay (EPA / NIEHS)
Calls of active or inactive are those of the source. Rule for the calls: active = hit-call score of the fitted dose curve at least 0.9, where 1 is the maximum; inactive = score below 0.9.

Key:
[1] = read-out: Matrix Metallopeptidase 1 (MMP1), MMP1 (gene 4312); assay: BSK_hDFCGF_MMP1: BioMAP Diversity Plus: hDFCGF Assay for Matrix Metallopeptidase 1 (MMP1) Biomarker Activity (AID 2283064); settings: primary human foreskin fibroblasts; actives raise or lower the signal
In short: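 Primary human foreskin fibroblasts exposed to chemicals for 24 h; MMP1 measured by ELISA. Cytotoxicity tracked by SRB staining in parallel cultures; bidirectional fit relative to DMSO.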

[2] = read-out: Vascular cell adhesion molecule 1 (VCAM1), VCAM1 (gene 7412); assay: BSK_hDFCGF_VCAM1: BioMAP Diversity Plus: hDFCGF Assay for Vascular cell adhesion molecule 1 (VCAM1) Biomarker Activity (AID 2283065); settings: primary human foreskin fibroblasts; actives raise or lower the signal;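 for AC50: VCAM-1 protein level quantified by ELISA after 24 h chemical exposure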
In short: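 ELISA readout of VCAM-1 on human dermal fibroblast primary cultures, 24 h after chemical exposure. Gain or loss of signal fitted in both directions against DMSO baseline.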

[3] = read-out: Plasminogen activator inhibitor-1 (PAI1), SERPINE1 (gene 5054); assay: BSK_hDFCGF_PAI1: BioMAP Diversity Plus: hDFCGF Assay for Plasminogen activator inhibitor-1 (PAI1) Biomarker Activity (AID 2283066); settings: primary human foreskin fibroblasts; actives raise or lower the signal
In short: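 Human foreskin fibroblasts in the hDFCGF system were dosed with compound for 24 h; PAI-1 was quantified by ELISA. Bidirectional curve fitting used DMSO as negative control and baseline.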

[4] = read-out: Intercellular Adhesion Molecule 1 (ICAM1), ICAM1 (gene 3383); assay: BSK_KF3CT_ICAM1: BioMAP Diversity Plus: KF3CT Assay for Intercellular Adhesion Molecule 1 (ICAM1) Biomarker Activity (AID 2283067); settings: primary human keratinocytes with fibroblasts; actives raise or lower the signal
In short: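 Cell-surface ICAM-1 was measured by ELISA 24 h after dosing primary human skin keratinocytes co-cultured with fibroblasts. Parallel SRB staining tracked overt cytotoxicity. Gain or loss of signal was fitted relative to DMSO.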

[5] = read-out: Interferon-gamma inducible Protein 10 (IP10), CXCL10 (gene 3627); assay: BSK_KF3CT_IP10: BioMAP Diversity Plus: KF3CT Assay for Interferon-gamma inducible Protein 10 (IP10) Biomarker Activity (AID 2283068); settings: primary human keratinocytes with fibroblasts; actives raise or lower the signal
In short: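 In a primary skin co-culture of keratinocytes and fibroblasts, IP-10 is quantified by ELISA at 24 h after dosing. SRB staining of parallel wells monitors overt toxicity. Curves are fitted both directions against DMSO.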

[6] = BSK_KF3CT_SRB: Viability Assessment in the BioMAP Diversity Plus: KF3CT Assay (AID 2283069); settings: primary human keratinocytes with fibroblasts;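 note: total protein by sulforhodamine B staining as a cytotoxicity measure; read 24 h after compound addition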
In short: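 Human keratinocyte and foreskin fibroblast co-culture exposed to chemical for 24 h. Total protein measured in parallel cultures by 0.1% sulforhodamine B staining after 10% TCA fixation, read at 560 nm; bidirectional fit relative to DMSO.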

[7] = read-out: Interleukin-1 alpha (IL1a), IL1A (gene 3552); assay: BSK_KF3CT_IL1a: BioMAP Diversity Plus: KF3CT Assay for Interleukin-1 alpha (IL1a) Biomarker Activity (AID 2283070); settings: primary human keratinocytes with fibroblasts; actives raise or lower the signal
In short: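 Primary human keratinocyte plus foreskin fibroblast co-culture, dosed and measured at 24 h in 96-well plates. IL-1a level quantified by ELISA; bidirectional fit relative to DMSO.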

[8] = read-out: TIMP metallopeptidase inhibitor 2 (TIMP2), TIMP2 (gene 7077); assay: BSK_KF3CT_TIMP2: BioMAP Diversity Plus: KF3CT Assay for TIMP metallopeptidase inhibitor 2 (TIMP2) Biomarker Activity (AID 2283071); settings: primary human keratinocytes with fibroblasts; actives raise or lower the signal
In short: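 Human primary keratinocyte/foreskin fibroblast co-culture dosed with chemical and sampled at 24 h. TIMP-2 levels quantified by ELISA; bidirectional fitting against DMSO negative control as baseline.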

[9] = read-out: C-C motif chemokine 2 (Homo sapiens) (UniProt P13500); assay: BSK_KF3CT_MCP1: BioMAP Diversity Plus: KF3CT Assay for Monocyte Chemoattractant Protein 1 (MCP1/CCL2) Biomarker Activity (AID 2283073); settings: primary human keratinocytes with fibroblasts; actives raise or lower the signal
In short: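 ELISA read-out of MCP-1, 24 h post-dose, in primary human skin keratinocytes co-cultured with fibroblasts. Parallel SRB staining monitors cytotoxicity; changes fitted both directions relative to DMSO.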

[10] = read-out: urokinase plasminogen activator (uPA), PLAU (gene 5328); assay: BSK_KF3CT_uPA: BioMAP Diversity Plus: KF3CT Assay for urokinase plasminogen activator (uPA) Biomarker Activity (AID 2283075); settings: primary human keratinocytes with fibroblasts; actives raise or lower the signal
In short: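 Primary human keratinocyte/foreskin fibroblast co-culture exposed to chemical; uPA measured by ELISA at 24 h. Bidirectional fit versus DMSO, with parallel SRB total-protein staining for cytotoxicity.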

CD40, CD40 (gene 958) = assay: BSK_LPS_CD40: BioMAP Diversity Plus: LPS Assay for CD40 Biomarker Activity (AID 2283076); settings: primary human HUVEC with PBMC; actives raise or lower the signal
In short: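 In the LPS system of human endothelial cells with peripheral blood mononuclear cells, CD40 levels were read by ELISA 24 h post-treatment. Signal changes in either direction were fitted against the DMSO baseline, with parallel SRB protein staining.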

[11] = read-out: E-selectin (Homo sapiens) (UniProt P16581); assay: BSK_LPS_Eselectin: BioMAP Diversity Plus: LPS Assay for Eselectin Biomarker Activity (AID 2283077); settings: primary human HUVEC with PBMC; actives raise or lower the signal
In short: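 E-selectin ELISA on LPS-stimulated endothelial cell/PBMC co-cultures, read 24 h post-treatment; gains and losses fitted against DMSO. Parallel SRB staining (0.1% SRB after 10% TCA fixation, 560 nm) flags overt cytotoxicity.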

[12] = read-out: Interleukin-8 (IL8), CXCL8 (gene 3576); assay: BSK_LPS_IL8: BioMAP Diversity Plus: LPS Assay for Interleukin-8 (IL8) Biomarker Activity (AID 2283078); settings: primary human HUVEC with PBMC; actives raise or lower the signal
In short: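 ELISA read-out of IL-8 after 24 h chemical treatment of LPS-activated endothelial/PBMC human primary co-cultures. Changes either up or down relative to DMSO; overt cytotoxicity checked by sulforhodamine B staining in parallel wells.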

[13] = BSK_LPS_SRB: Viability Assessment in the BioMAP Diversity Plus: LPS Assay (AID 2283079); settings: primary human HUVEC with PBMC;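 note: total protein by sulforhodamine B absorbance as a cytotoxicity measure; measured one day after compound addition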
In short: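 SRB viability endpoint: cells fixed with 10% TCA, stained with 0.1% SRB, read at 560 nm, 24 h post-dose. HUVEC/PBMC co-culture; signal change in either direction scored relative to DMSO.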

[14] = read-out: Interleukin-1 alpha (IL1a), IL1A (gene 3552); assay: BSK_LPS_IL1a: BioMAP Diversity Plus: LPS Assay for Interleukin-1 alpha (IL1a) Biomarker Activity (AID 2283080); settings: primary human HUVEC with PBMC; actives raise or lower the signal
In short: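 Readout is IL-1a level by ELISA, 24 h post-dose, fitted as gain or loss relative to DMSO. System: LPS-activated human primary co-culture of vascular endothelium and peripheral blood mononuclear cells, with parallel SRB total-protein cytotoxicity.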

[15] = read-out: Monocyte Chemoattractant Protein-1 (MCP1), CCL2 (gene 6347); assay: BSK_LPS_MCP1: BioMAP Diversity Plus: LPS Assay for Monocyte Chemoattractant Protein-1 (MCP1) Biomarker Activity (AID 2283081); settings: primary human HUVEC with PBMC; actives raise or lower the signal;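 for AC50: secreted MCP-1 protein quantified by ELISA in culture supernatant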
In short: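 Secreted MCP-1 read by ELISA at 24 h post-dosing in an LPS-activated co-culture of endothelial cells with peripheral blood mononuclear cells. Fits run in both directions, DMSO as baseline; parallel SRB staining tracks overt cytotoxicity.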

[16] = BSK_LPS_PGE2: BioMAP Diversity Plus: LPS Assay for Prostaglandin E2 (PGE2) Biomarker Activity (AID 2283082); settings: primary human HUVEC with PBMC; actives raise or lower the signal
In short: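 HUVEC plus PBMC co-culture stimulated with LPS; secreted PGE2 quantified by ELISA 24 h after chemical dosing. Activity fitted bidirectionally against DMSO as negative control and baseline; parallel SRB total-protein staining served as cytotoxicity check.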

[17] = read-out: Macrophage colony-stimulating factor (MCSF), CSF1 (gene 1435); assay: BSK_LPS_MCSF: BioMAP Diversity Plus: LPS Assay for Macrophage colony-stimulating factor (MCSF) Biomarker Activity (AID 2283083); settings: primary human HUVEC with PBMC; actives raise or lower the signal
In short: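 Bidirectional fitting against DMSO was applied to M-CSF levels read by ELISA at 24 h post-dose. The system pairs human umbilical vein endothelium with peripheral blood mononuclear cells; parallel SRB staining tracked cytotoxicity.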

[18] = read-out: Matrix Metallopeptidase 9 (MMP9), MMP9 (gene 4318); assay: BSK_KF3CT_MMP9: BioMAP Diversity Plus: KF3CT Assay for Matrix Metallopeptidase 9 (MMP9) Biomarker Activity (AID 2283074); settings: primary human keratinocytes with fibroblasts; actives raise or lower the signal;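 note: MMP9 protein level quantified by ELISA in the co-culture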
In short: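 Human keratinocyte and foreskin fibroblast co-culture exposed to chemicals for 24 h; MMP9 biomarker measured by ELISA, bidirectional fitting relative to DMSO; cytotoxicity tracked by SRB total protein staining in parallel cultures.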

Measured: AC50

E-selectin (Homo sapiens), sequence (P16581 whole entry, looked up): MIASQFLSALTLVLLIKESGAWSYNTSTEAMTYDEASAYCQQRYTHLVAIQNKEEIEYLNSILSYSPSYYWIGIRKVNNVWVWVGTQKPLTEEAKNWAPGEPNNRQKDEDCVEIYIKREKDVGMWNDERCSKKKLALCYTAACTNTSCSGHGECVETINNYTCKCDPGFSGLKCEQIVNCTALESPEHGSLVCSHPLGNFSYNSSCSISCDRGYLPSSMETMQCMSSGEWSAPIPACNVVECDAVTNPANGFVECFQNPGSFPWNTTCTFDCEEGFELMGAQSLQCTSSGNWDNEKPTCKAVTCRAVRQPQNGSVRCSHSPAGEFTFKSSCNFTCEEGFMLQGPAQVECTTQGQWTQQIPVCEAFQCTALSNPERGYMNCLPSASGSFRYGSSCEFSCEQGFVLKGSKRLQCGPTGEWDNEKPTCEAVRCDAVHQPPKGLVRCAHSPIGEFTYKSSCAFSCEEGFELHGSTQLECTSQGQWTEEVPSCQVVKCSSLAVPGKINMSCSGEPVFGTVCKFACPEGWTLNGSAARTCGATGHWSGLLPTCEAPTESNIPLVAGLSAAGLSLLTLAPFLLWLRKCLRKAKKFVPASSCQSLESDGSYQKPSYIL

C[C@]12CC[C@@H](O)C[C@@H]1CC[C@@H]1[C@@H]2CC[C@]2(C)C(=O)CC[C@@H]12
not listed: [18]
inactive: all other assays above

CC(C)N(C(=O)CCl)c1ccccc1
inactive: [7] | [16]
active: [1] 11.4 µM | [2] 1.43 µM | [3] 4.77 µM | [4] 28.5 µM | [5] 20 µM | [6] 27.1 µM | [8] 14.2 µM | [9] 11.1 µM | [18] 29.6 µM | [10] 33.3 µM | CD40, CD40 (gene 958) 13.9 µM | [11] 25.4 µM | [12] 20 µM | [13] 20 µM | [14] 5.56 µM | [15] 27.3 µM | [17] 20 µM
